# Compound activity deposited in PubChem by several laboratories.
# This is a sample that favours compounds with a hit; in the whole collection about 3.6% have one here.
# LGR2 inh – blocks bursicon-induced cAMP signaling via Drosophila LGR2; inhibition, % at 9.99 µM; AID 720647; HEK293 LGR2, CRE-luciferase, bursicon-stimulated, 4 h; 380,000 tested, 0.35% active;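 active = drop in luminescence signal, shown as inhibition above about 50% in the replicate tests, limit read from the data, passing the limit was not always enough; inconclusive = probably only some replicates passing the limit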;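 note: agonist challenge used bursicon conditioned medium at about half maximal strength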
# KKLEB tox – reduces viability of KKLEB cystic fibrosis airway cells; activity change (cytotoxicity), % at 5 µM; KKLEB CF airway cells viability, ATPlite luminescence, overnight; active compounds read low; cells stimulated with P. aeruginosa culture filtrate; AID 602141; 360,000 tested, 0.36% active;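 active = corrected activity change at or below -50% at 5 µM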
# CF NFkB block – cystic fibrosis NF-kB activation inhibition; KKLEB NF-kB-GFP reporter, PAF-induced, GFP fluorescence overnight; inhibition, % at 5 µM; 360,000 tested, 0.86% active;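 active = at least 50% inhibition at 5 µM, scaled per plate between neutral and stimulator controls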;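 note: PAF is a Pseudomonas aeruginosa culture filtrate used as stimulus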
# Mdm2 MdmX PPI – inhibitors of human Mdm2/MdmX interaction | O15151+Q00987 | SaOS-2 split-luciferase Mdm2/MdmX complementation, luminescence | inhibition, % at 8 µM | 330,000 tested, 3% active;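 active = inhibition of at least 50% at 8 µM in the primary screen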
# Target sequence (O15151 whole entry, looked up): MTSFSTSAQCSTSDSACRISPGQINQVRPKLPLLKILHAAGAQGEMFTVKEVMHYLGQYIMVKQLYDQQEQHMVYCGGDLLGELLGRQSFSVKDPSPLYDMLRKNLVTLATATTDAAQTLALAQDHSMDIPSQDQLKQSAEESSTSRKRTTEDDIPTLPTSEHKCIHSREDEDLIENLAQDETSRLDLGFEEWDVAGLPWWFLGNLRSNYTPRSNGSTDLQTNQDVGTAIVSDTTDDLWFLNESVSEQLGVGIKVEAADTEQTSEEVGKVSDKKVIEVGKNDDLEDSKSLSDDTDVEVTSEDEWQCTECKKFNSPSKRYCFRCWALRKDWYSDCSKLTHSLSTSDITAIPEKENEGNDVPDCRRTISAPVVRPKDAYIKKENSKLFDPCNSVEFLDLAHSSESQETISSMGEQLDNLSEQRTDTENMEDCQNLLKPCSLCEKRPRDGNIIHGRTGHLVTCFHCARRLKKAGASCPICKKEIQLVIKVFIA
# Target sequence (Q00987 whole entry, looked up): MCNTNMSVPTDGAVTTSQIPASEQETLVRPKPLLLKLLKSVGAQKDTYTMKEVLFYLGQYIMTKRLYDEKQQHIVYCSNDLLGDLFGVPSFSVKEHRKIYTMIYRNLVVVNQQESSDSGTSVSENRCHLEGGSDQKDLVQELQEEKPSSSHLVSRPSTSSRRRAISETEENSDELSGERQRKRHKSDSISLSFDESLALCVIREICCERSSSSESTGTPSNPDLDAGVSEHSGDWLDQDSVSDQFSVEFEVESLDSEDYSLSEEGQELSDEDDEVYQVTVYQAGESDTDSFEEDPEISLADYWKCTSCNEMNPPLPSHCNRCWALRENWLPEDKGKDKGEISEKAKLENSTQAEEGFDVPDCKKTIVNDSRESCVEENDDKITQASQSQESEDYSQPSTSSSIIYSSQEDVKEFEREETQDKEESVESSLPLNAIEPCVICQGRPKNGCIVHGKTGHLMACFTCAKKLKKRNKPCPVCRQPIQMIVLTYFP
# HSP90 refold inh – HSP90 refolding inhibition in rabbit reticulocyte lysate | AID 1789 | 290,000 tested, 0.91% active | luciferase refolding luminescence, 3 h | inhibition, % at 5.6 µM;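 active = inhibition above the screen-wide mean plus 3 SD, computed separately per campaign, cut at about 16% in these data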;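 note: inhibitors lower the luminescence because luciferase stays unfolded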
# Peg3 prom inh – reduces Peg3 promoter-driven luciferase expression in HeLa; HeLa PEG-Prom luciferase reporter, luminescence, overnight; inhibition, % at 20 µM; 360,000 tested, 1.7% active; AID 588405;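 active = inhibition of at least 50% at 20 µM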
# Mdm2 MdmX conf – human Mdm2/MdmX binding inhibition, confirmed; shares compounds with Mdm2 MdmX PPI; luminescent assay; inhibition, % at 8 µM; 10,000 tested, 55% active; in the data active = inhibition above about 40%
# Full FLuc ctr – full-length luciferase inhibition in Mdm2/MdmX counter-screen. SaOS-2 full-length luciferase counterscreen, luminescence. shares compounds with Mdm2 MdmX PPI. AID 504607. 6,200 tested, 77% active. inhibition, % at 8 µM;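 active = mean inhibition at 8 µM reaching about 37%, which flags the compound as non-specific, limit read from the data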;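 note: p53-null SaOS-2 cells with luciferase driven by a doxycycline-inducible promoter; compound on cells about two nights before reading with doxycycline added after day one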
# Hits are given with their value; . = inactive; ? = inconclusive; / = no result given.
SMILES,LGR2 inh,KKLEB tox,CF NFkB block,Mdm2 MdmX PPI,HSP90 refold inh,Peg3 prom inh,Mdm2 MdmX conf,others
CC(C)(C)c1ccccc1NC(=O)Nc1nc(C(N)c2ccccc2)cs1 (stereo unspecified),.,.,.,/,/,.,/,
COc1ccc(S(=O)(=O)N(C)C[C@@H]2OCCCC[C@H](C)Oc3ccc(NC(=O)Nc4ccccc4)cc3C(=O)N([C@H](C)CO)C[C@@H]2C)cc1,.,/,/,/,/,/,/,
COc1ccc(-c2nn(-c3ccccc3)cc2/C=N/Nc2ccc3ccccc3n2)cc1OC,.,.,.,.,.,.,/,
O=C(/C=C/c1ccccc1)NC(NC(=S)Nc1ccc(Cl)cc1Cl)C(Cl)(Cl)Cl (stereo unspecified),/,.,.,94.5,.,.,92.2,Full FLuc ctr=.
O=C(Nc1ccc2c(c1)OCCO2)c1cccc(Br)c1,.,.,.,.,.,.,/,
COc1ccc(NC(=O)c2nc[nH]c2C(=O)Nc2ccccc2C)cc1,/,.,.,58.5,.,.,54.0,Full FLuc ctr=48.5
Cc1oc2c(c1C(=O)c1ccccc1)C(=O)C(=O)c1ccccc1-2,/,.,88.5,96.9,.,107.8,71.8,Full FLuc ctr=.
CC1=NOC(=O)/C1=C\c1ccc(-c2ccc(Cl)cc2Cl)o1,/,.,.,64,.,108,.,
CC1CCC(NC(=O)C2CCC(CNS(=O)(=O)c3ccccc3)CC2)CC1 (stereo unspecified),.,.,.,.,.,.,/,
COc1ccc(-c2cc(=O)[nH]c3ccccc23)cc1,.,.,.,58,/,.,.,
Cn1c(CCN2CCCC2)nc2cc(NS(=O)(=O)c3ccc(Cl)cc3)ccc21,.,.,.,68.8,.,.,.,
CCc1ccc(CCC(=O)Nc2ncc(Cc3ccccc3Cl)s2)o1,/,.,.,66.4,.,.,51.3,Full FLuc ctr=79.6
Cc1cc(NC(=O)COC(=O)c2oc3c(ccc4ccccc43)c2C)no1,.,.,.,59,.,.,.,Full FLuc ctr=59
COc1cc(NS(=O)(=O)c2ccc(N/C=C(\C#N)c3nc4cc(Cl)ccc4o3)cc2)nc(OC)n1,/,.,.,54,.,.,44,Full FLuc ctr=.
Cc1ccc(-n2nnnc2SCC(=O)Nc2ncc(Cc3ccccc3Cl)s2)cc1,.,.,.,58.8,.,.,.,
COc1ccc2c3c([nH]c2c1)[C@H](CO)N(C(=O)C1CCC1)CC31CCN(C(=O)c2ccccn2)CC1,.,/,/,/,/,/,/,
CCOC(=O)c1ccccc1Nc1cn(C(C)=O)c2ccccc12,.,.,.,58.5,.,.,46.5,Full FLuc ctr=79.9
C[C@@H]1COC(=O)[C@H](Cc2ccc(F)cc2)CC/C=C/C[C@@H](CC(=O)N[C@@H](CO)Cc2ccccc2)C(=O)N1,.,.,.,.,/,.,/,
Cc1ccc(S(=O)(=O)N(C)C[C@@H]2Oc3c(NC(=O)c4cnccn4)cccc3C(=O)N([C@H](C)CO)C[C@H]2C)cc1,.,/,/,/,/,/,/,
O=C1N[C@@H](Cc2c[nH]c3ccccc23)COC(=O)[C@H](Cc2ccc(F)cc2)C/C=C\C[C@@H]1CC(=O)N(CCO)Cc1ccccc1,.,.,.,.,/,.,/,
CCNc1nc(C)c2cc(Br)c(=O)n(CC)c2n1,.,.,.,72.8,.,.,44.0,Full FLuc ctr=46.0
O=C(C[C@H]1CC[C@@H]2[C@H](COC[C@H](O)CN2Cc2ccccc2F)O1)N1CCc2ccccc2C1,.,/,/,/,/,/,/,
CCC1(c2ccccc2)C(=O)N(C(=O)OC(C)(C)C)N1C(=O)OC(C)(C)C (stereo unspecified),.,.,.,.,/,.,/,
CSc1ccc(NC(=O)NCCCN2CCC(Cc3ccccc3)CC2)cc1,.,.,.,61.3,.,66.1,.,
Cn1nnnc1SCc1nc2scc(-c3ccc(Cl)cc3)c2c(=O)[nH]1,.,.,.,.,.,.,/,
SMILES,LGR2 inh,KKLEB tox,CF NFkB block,Mdm2 MdmX PPI,HSP90 refold inh,Peg3 prom inh,Mdm2 MdmX conf,others
C[C@@H](O)C#Cc1ccc([C@H]2[C@@H](CO)N3CCCCN(C(=O)c4cccc(F)c4)C[C@@H]23)cc1,.,/,/,/,/,/,/,
COc1ccc(CN(C)C[C@H]2Oc3ccc(N(C)C)cc3CC(=O)N([C@@H](C)CO)C[C@H]2C)cc1,.,/,/,/,/,/,/,
COc1cccc(N=Nc2ccc3cccnc3c2O)c1,.,.,.,91,.,.,90,Full FLuc ctr=.
COc1cc(C(=O)NC(=S)Nc2cccc(-c3cc4ccccc4oc3=O)c2)cc(OC)c1OC,/,.,.,53,.,.,.,
CCCCCCCCCC(=O)N/N=C(\C)c1cccnc1,/,.,.,.,.,.,/,
CCCCCCc1cc2cc(S(=O)(=O)c3ccc(F)c(Cl)c3)c(=O)oc2cc1O,.,-71.8,59.8,98.2,.,.,92.3,Full FLuc ctr=.
COc1ccc2c(c1)c(=O)oc1cc(OCC(=O)NC3CC3)ccc12,/,.,.,53.4,.,.,.,
NS(=O)(=O)c1ccc(CCN2C(=O)/C(=C\c3ccc(Cl)cc3)SC2=S)cc1,.,.,.,95,.,83,96,Full FLuc ctr=46
CN(C)CCCNC(=O)c1ccc(-c2cc(O)c3ncccc3c2)cc1,.,.,.,55.3,/,.,.,Full FLuc ctr=55.0
COc1cc(NC(=O)c2cccc3c2C(=O)N(Cc2cccnc2)C3)cc(OC)c1OC,.,.,.,51.6,.,.,47.6,Full FLuc ctr=95.3
CCOc1ccccc1CNC(=O)c1cc2oc3ccccc3c2n1CC,/,.,.,93,.,.,89,Full FLuc ctr=.
COc1ccc(C2c3c(ncn(CCCO)c3=N)Oc3ccc4ccccc4c32)cc1OC (stereo unspecified),.,.,.,.,.,.,/,
CCCCCC(=O)Nc1cccc(C2=NOC3(C2)C[C@@H](C(N)=O)N(C(=O)CC(c2ccccc2)c2ccccc2)C3)c1 (stereo partly specified),.,.,.,53.0,/,.,48.3,Full FLuc ctr=65.1
CCOC(=O)Cc1csc(NC(=O)c2cccs2)n1,/,.,.,.,.,.,/,
COCCOC(=O)c1[nH]c2c(c1C)C(=O)CC(c1ccco1)C2 (stereo unspecified),.,.,.,.,.,.,/,
O=[N+]([O-])c1ccc(S(=O)(=O)Nc2ccncc2)cc1,.,.,.,50.3,.,.,.,
CCN(CC)CCNC(=O)c1c(C)n(-c2ccccc2)c2cc(Br)c(OC)cc12,/,.,.,80.7,.,65.5,.,Full FLuc ctr=37.9
COc1ccc(-c2cc3c(=O)n(CC(=O)Nc4cccc(Cl)c4)ncn3n2)cc1,.,.,.,.,.,.,/,
CC1(C)N=C(SCC(=O)Nc2ccc(Cl)cc2)C(c2ccc(Cl)cc2)=N1,/,.,.,55.9,.,.,.,
Cc1cc(NC(=O)c2ccc(C#N)cc2)n(-c2ccccn2)n1,.,.,.,63.3,.,.,.,
O=C(NC1CCCCC1)c1ccc([N+](=O)[O-])o1,/,.,.,.,.,.,/,
